The source of these data is PubChem BioAssay (NCI).

This is part of a sample that, as a whole, favours compounds with a hit. Of some 83,000 tested, about 20% had one in any assay.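 Interpretation: 100, growth as untreated; towards 0, rising growth inhibition; 0, no net growth; 0 to -100, cell death. Compounds scoring below 10 were considered active.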 A number with no mark means an inactive call. Active and inactive are the calls of the source.

Some test systems named below: HCT-15 colon; HT29 colon; SNB-19 CNS; U251 CNS; PC-3 prostate; SK-MEL-5 melanoma; UACC-62 melanoma; LOX IMVI melanoma; SK-MEL-28 melanoma; SK-MEL-2 melanoma; SN12C renal; UO-31 renal; TK-10 renal; ACHN renal; CAKI-1 renal; A498 renal; CCRF-CEM leukemia; MOLT-4 leukemia; EKVX NSCLC.
Holding throughout (assay): NCI-60 one-dose screen, 48 h (100 = growth as untreated, 0 = no growth, -100 = all killed)
Details in all cases: 10 µM unless noted

Take `Fc1ccc(-c2nc(-c3nc4ncccc4[nH]3)cc3c2[nH]c2ccccc23)cc1F`: the growth was 54.7% in the assay with HCT-15 colon; 39.1% with HT29 colon; 102% in the assay with SNB-19 CNS; 81.9% with U251 CNS; 73.3% in the assay on PC-3 prostate; 28.3% with SK-MEL-5 melanoma. Besides, the growth is 79.9% in the assay on UACC-62 melanoma; 48.5% in the assay on LOX IMVI melanoma; 94% in the assay on SK-MEL-28 melanoma; 83.1% with SK-MEL-2 melanoma; 72.5% with SN12C renal; 41.9% in the assay on UO-31 renal. Besides, the growth with TK-10 renal is 91.7%; with ACHN renal it was 83%; in the assay on CAKI-1 renal, 92.3%; with A498 renal, 88.4%; in the assay with CCRF-CEM leukemia, 67.2%; in the assay with MOLT-4 leukemia, 49.8%.
For `O=S(=O)(NCCNc1nccc(-c2c(-c3ccc(O)cc3)nc3sccn23)n1)c1cccc2ccccc12`, the growth with HCT-15 colon was 100%; with HT29 colon it was 102%; in the assay on SNB-19 CNS, 99.7%; in the assay with U251 CNS, 95.3%; in the assay on PC-3 prostate, 97.5%; in the assay on SK-MEL-5 melanoma it was 102%. Besides, the growth in the assay on UACC-62 melanoma is 106%; in the assay with LOX IMVI melanoma, 101%; in the assay with SK-MEL-28 melanoma, 111%; in the assay on SK-MEL-2 melanoma, 124%; with SN12C renal it was 97.7%; in the assay on UO-31 renal, 85.1%. In addition, the growth with TK-10 renal is 98.2%; with ACHN renal, 107%; in the assay on CAKI-1 renal it was 99.7%; in the assay on A498 renal it was 104%; with CCRF-CEM leukemia, 97.8%; in the assay on MOLT-4 leukemia it was 87.6%.
Turning to `O=[N+]([O-])c1ccc(/C=C/C2(CCl)OCCO2)cc1`, the growth with HCT-15 colon is 109%; in the assay with HT29 colon, 92.5%; with SNB-19 CNS, 95.6%; with U251 CNS, 97.3%; with PC-3 prostate it was 96.4%; in the assay on SK-MEL-5 melanoma, 104%. Further, the growth was 89.8% in the assay on UACC-62 melanoma; 80.6% in the assay on LOX IMVI melanoma; 112% in the assay with SK-MEL-28 melanoma; 91.7% in the assay on SK-MEL-2 melanoma; 102% in the assay with SN12C renal; 95.3% in the assay with UO-31 renal. In addition, the growth with TK-10 renal is 103%; in the assay with ACHN renal, 116%; in the assay with A498 renal it was 113%; with CCRF-CEM leukemia it was 62.4%; in the assay with MOLT-4 leukemia it was 45.8%.
Turning to `COc1ccc(-c2nc(/C=N/Nc3cc(C)nc4ccc(Br)cc34)c(C)o2)cc1`, the growth in the assay on HCT-15 colon is -87.4% (active); in the assay with HT29 colon, -76.2% (active); with SNB-19 CNS, -84.4% (active); with U251 CNS, -85.8% (active); in the assay on PC-3 prostate it was -78.1% (active); with SK-MEL-5 melanoma, 47.4%. Moreover, the growth is -77.5% (active) in the assay on UACC-62 melanoma; -86.7% (active) in the assay with LOX IMVI melanoma; -74.6% (active) in the assay on SK-MEL-28 melanoma; 104% in the assay on SK-MEL-2 melanoma; -8.99% (active) in the assay with EKVX NSCLC; -89.2% (active) with SN12C renal. The growth was -99.1% (active) with UO-31 renal; -100% (active) in the assay on ACHN renal; -91.2% (active) with CAKI-1 renal; 58.5% in the assay on A498 renal; -50.4% (active) with CCRF-CEM leukemia; -53.3% (active) in the assay with MOLT-4 leukemia.
For the compound `COc1ccc(-c2nc3sc(-c4cc(OC)c(OC)c(OC)c4)nn3c2/C=C2/C(=O)Nc3ccc(F)cc32)cc1`, the growth was -3.94% (active) in the assay with HCT-15 colon; -49.9% (active) in the assay with HT29 colon; 11% with SNB-19 CNS; -87.4% (active) with U251 CNS; -25% (active) in the assay with PC-3 prostate; -39.2% (active) in the assay on SK-MEL-5 melanoma. In addition, the growth was -26.1% (active) in the assay with UACC-62 melanoma; 17.8% with LOX IMVI melanoma; -72.8% (active) in the assay on SK-MEL-28 melanoma; -10.8% (active) in the assay with SK-MEL-2 melanoma; -29.2% (active) in the assay with SN12C renal; -33.4% (active) in the assay on UO-31 renal. Further, the growth is -52.2% (active) with TK-10 renal; -15.7% (active) in the assay with ACHN renal; 4.52% (active) with CAKI-1 renal; 96.7% in the assay with A498 renal; 20.6% with CCRF-CEM leukemia.
`O=C(O)COc1ccc(-c2cssc2=S)cc1`: the growth is 99.4% with HCT-15 colon; 87.5% in the assay with HT29 colon; 105% in the assay with SNB-19 CNS; 98.2% with U251 CNS; 104% in the assay on PC-3 prostate; 100% in the assay on SK-MEL-5 melanoma. Besides, the growth with UACC-62 melanoma is 107%; in the assay with LOX IMVI melanoma, 96.6%; in the assay with SK-MEL-28 melanoma, 108%; with SK-MEL-2 melanoma, 90.8%; in the assay on SN12C renal, 103%; in the assay on UO-31 renal, 88.9%. The growth is 103% with ACHN renal, 104% with CAKI-1 renal, 90.3% in the assay with CCRF-CEM leukemia and 102% in the assay with MOLT-4 leukemia.
`O=C(Nc1cccc(-n2cc(-c3ccncc3)c(-c3ccc(Cl)c(O)c3)n2)c1)Nc1ccc(Cl)c(C(F)(F)F)c1`: the growth in the assay with HCT-15 colon is 1.04% (active); in the assay with HT29 colon, -6.5% (active); with SNB-19 CNS, -28.8% (active); with U251 CNS, -70.4% (active); in the assay with PC-3 prostate, -10.4% (active); with SK-MEL-5 melanoma, -100% (active). In addition, the growth is -55.1% (active) with UACC-62 melanoma; -75.8% (active) with LOX IMVI melanoma; -31.5% (active) in the assay on SK-MEL-28 melanoma; -60.4% (active) in the assay on SK-MEL-2 melanoma; 7.46% (active) in the assay on SN12C renal; -6.09% (active) with UO-31 renal. The growth was -1.62% (active) in the assay with TK-10 renal; 6.62% (active) with ACHN renal; 17.3% in the assay with CAKI-1 renal; 11.1% with A498 renal; -13.8% (active) in the assay with CCRF-CEM leukemia; -22.1% (active) with MOLT-4 leukemia.
As to `N#Cc1c(-c2ccccc2)nc(SCC(=O)N2CCN(c3ccccc3)CC2)[nH]c1=O`, the growth in the assay with HCT-15 colon was 107%; in the assay with HT29 colon it was 117%; in the assay on SNB-19 CNS it was 99.9%; in the assay with U251 CNS it was 95.7%; in the assay on PC-3 prostate, 95.6%; with SK-MEL-5 melanoma, 103%. Moreover, the growth in the assay on UACC-62 melanoma was 106%; with LOX IMVI melanoma, 97%; in the assay on SK-MEL-28 melanoma, 116%; with SK-MEL-2 melanoma, 113%; in the assay on SN12C renal it was 110%; with UO-31 renal, 87.6%. Besides, the growth with TK-10 renal is 145%; in the assay with ACHN renal, 101%; in the assay on CAKI-1 renal, 97.7%; in the assay with A498 renal, 116%; with CCRF-CEM leukemia, 100%.
In the case of `COc1ccc(C2C=C(c3ccc(Cl)cc3)N=C3SC=C(C)N32)c(Br)c1` (configuration not stated), the growth in the assay on HCT-15 colon was 25.4%; in the assay on HT29 colon, 4.51% (active); in the assay on SNB-19 CNS it was 78.2%; in the assay on U251 CNS it was 49.7%; with PC-3 prostate, 60.7%; in the assay on SK-MEL-5 melanoma, 48.9%. The growth was 58.1% in the assay with UACC-62 melanoma; 16.7% in the assay with LOX IMVI melanoma; 38.4% in the assay with SK-MEL-28 melanoma; 68.3% in the assay on SK-MEL-2 melanoma; 46.4% in the assay on SN12C renal; 40.7% in the assay with UO-31 renal. Further, the growth in the assay with TK-10 renal is 65.2%; in the assay on ACHN renal, 53%; in the assay on CAKI-1 renal, 49.9%; in the assay with A498 renal it was 90.2%; in the assay on CCRF-CEM leukemia, 7.84% (active); in the assay with MOLT-4 leukemia, 29.5%.
